Compounds with a hit are over-represented: about 14% of the library has one in this group of screens.
Sm TGR block: S. mansoni TGR enzyme inhibition | Q962Y6 | AID 485364 | purified TGR, DTNB reduction, TNB absorbance 405 nm | Potency, µM (doses to about 114 µM), inactives show at the highest dose activity change, negative = inhibition, actives largely listed as inhibitors | 3% of 360,000 active; note: potency is the fitted concentration of half-maximal effect; nearly all actives have a fitted effect of over 60% in size
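First, TGR (20 nM dispensed) and NADPH were mixed with compound. Second, a 15 min room-temperature incubation followed. Third, further NADPH and then DTNB were added to start the reaction. Finally, TNB absorbance was monitored kinetically.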
Pf growth 96h: inhibits malaria parasite growth, 96 h | P. falciparum luciferase reporter growth, 96 h | Potency, µM (series often up to 28.7 µM), for the others: at the top dose activity change, negative = inhibition, most hits filed as inhibitors | 6.9% of 320,000 active | AID 504834; note: potency is the fitted concentration of half-maximal effect
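96 h incubation, 37 C, 5% CO2, of luciferase-reporter P. falciparum-infected RBCs (2% hematocrit, 0.05% parasitemia final) with test compounds; endpoint luminescence.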
HCMV inh: human cytomegalovirus inhibition; AID 1259415; 4.5% of 410,000 active; activity change, negative = inhibition, % at 57.5 µM; HFF cells, HCMV-luciferase reporter, 72 h; hits give low values; in the data active = activity change below about -60%; inconclusive = no clear call, values can overlap the other calls; inactive = above about -39%
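Human foreskin fibroblasts infected with luciferase-reporter HCMV at MOI 1 PFU/cell, compounds at two doses. Luciferase measured 72 h post infection; normalized to buffer-only basal and Salinomycin (10uM) controls.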
FBPA Giardia inh: inhibitors of Giardia lamblia fructose-1,6-bisphosphate aldolase; 0.71% of 290,000 active; A8B2U2; Potency, µM (highest dose often 59.6 µM), for the others: at the top dose activity, negative = inhibition, actives largely listed as inhibitors; purified Giardia FBPA; note: potency is the fitted concentration of half-maximal effect; nearly all actives have a fitted effect of over 55% in size
Target sequence (A8B2U2 whole entry, looked up): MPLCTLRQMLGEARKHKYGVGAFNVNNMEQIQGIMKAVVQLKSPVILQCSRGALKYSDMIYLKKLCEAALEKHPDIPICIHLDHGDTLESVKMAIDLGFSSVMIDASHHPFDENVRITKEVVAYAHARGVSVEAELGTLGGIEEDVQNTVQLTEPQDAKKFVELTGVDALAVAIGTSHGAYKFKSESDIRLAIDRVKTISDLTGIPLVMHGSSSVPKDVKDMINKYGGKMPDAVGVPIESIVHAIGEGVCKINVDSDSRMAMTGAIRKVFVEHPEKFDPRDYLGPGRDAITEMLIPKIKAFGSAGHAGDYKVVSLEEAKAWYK
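Giardia FBPA (40 nM reagent) was preincubated 10 min at RT with compound (up to 57.5 uM final), then substrate plus GAPDH/TPI/NAD/arsenate coupling system with diaphorase/resazurin was added; resorufin fluorescence (525/598 nm) was read after 20 min.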
Pf growth 48h: P. falciparum growth inhibition at 48 hours (one generation); P. falciparum luciferase growth in erythrocytes, 48 h; Potency, µM (highest dose often 28.7 µM), for inactives: at the highest dose activity change, negative = inhibition, actives largely listed as inhibitors; 5.9% of 310,000 active; AID 504832; note: potency is the fitted concentration of half-maximal effect
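A one-generation exposure of luciferase-tagged malaria parasites in RPMI 1640/Albumax erythrocyte culture, 37 C and 5% CO2. Inhibition is inferred from decreased luminescence after adding detection reagent.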
* = called active by the depositor; ? = inconclusive; nt = not tested or not shown; [ ] = remark or other dose. Unless noted, calls come from the whole dose curve; as a rule, active = well fitted curve in the direction sought with a large enough effect; inconclusive = small, poorly fitted or top-dose-only effect, or another doubt; inactive = no such curve, though single readings can be large; an effect the other way counts as inactive or inconclusive. % is set by controls: 0 for no effect and ±100 for the full control effect.

SMILES | Sm TGR block | Pf growth 96h | HCMV inh | FBPA Giardia inh | Pf growth 48h
CCCNC(=O)C1(CC2CC(c3ccccc3)=NO2)CCN(C(=O)OC(C)(C)C)CC1 (stereo unspecified) | nt | nt | 23 | nt | nt
CCCOC(=O)c1ccc(-[n+]2c(-c3ccccc3)cc(-c3ccccc3)cc2-c2ccccc2)cc1 | -33% | 1.3µM* | -98* | nt | 2.3µM*
CCC(=O)N1c2ccc(S(=O)(=O)N3CCCCCC3)cc2CC1C (stereo unspecified) | -6% | nt | 28 | nt | nt
C[C@H](CO)N1C[C@H](C)[C@@H](CN(C)Cc2cccc(F)c2)Oc2cc(-c3cccc(C#N)c3)ccc2S1(=O)=O | nt | nt | -24 | nt | nt
C=CCc1cc2c(oc(=O)c3ccccc32)c(C)c1O | 0% | 15µM* | -2 | 2% | -13%
COc1ccc(C(=O)c2c3ccc(C(F)(F)F)cc3[n+]([O-])n2CCCN)cc1 | -31% | ? | -30 | nt | 12µM*
Cc1cccc(C(=O)N[C@H](C(=O)Nc2nnc(C3CC3)s2)C(C)C)c1 | 1% | -18% | -19 | 30% | -16%
COc1cccc(-c2cc(C(=O)NCc3ccccc3)no2)c1 | 13% | nt | 40 | nt | nt
COc1ccc(C(=O)N2CCCN(C)CC2)cc1S(=O)(=O)N(C)Cc1ccccc1 | 35µM* | ? | -9 | nt | ?
Nc1ccc(C(=O)N2CCN(S(=O)(=O)c3ccc(Br)cc3)CC2)cc1[N+](=O)[O-] | -11% | 8.3µM* | -61* | nt | ?
O=C(c1cc2nc(-c3ccco3)cc(C(F)(F)F)n2n1)N1CCc2ccccc2C1 | 50µM* | ? | -38 | 0% | 3%
CCOC(=O)C1NN=C(C(=O)c2ccc(C)cc2)C1c1ccc(C)cc1 (stereo unspecified) | 1% | 10µM* | -29 | 1% | ?
O=C(Nc1cccc(Cl)c1)c1cc2c(=O)[nH]c3ccccc3c2s1 | -1% | nt | 34 | nt | nt
O=C(CCNS(=O)(=O)c1ccc(Cl)cc1)N1CCCC1 | 1% | 18% | -71* | nt | 16%
CCc1ccc2[nH]c(=O)c(CN(Cc3ccccc3OC)C(=O)Nc3ccccc3OC)cc2c1 | -3% | nt | -24 | -3% | 12µM*
Cn1cnnc1Sc1ccc(/C=C/C(=O)c2ccc(O)cc2)cc1[N+](=O)[O-] | nt | ? | -101* | -2% | ?
CCc1ccc(C(=O)NNc2cc(Cl)ccc2Cl)cc1 | 18% | 13% | -68* | 0% | ?
COCCCN1CC(=O)N2C(c3cccc(C)c3)c3[nH]c4ccccc4c3C[C@H]2C1=O (stereo partly specified) | 4% | ? | 92 | 5% | 9.3µM*
O=C(O)/C=C\C(=O)NCc1cccnc1 | -9% | 2.6µM* | 9 | -13% | 19%
C=CCn1cc(/C=N/Nc2nc3ccccc3[nH]2)c2ccccc21 | -5% | 83% | 58 | 4% | ?
CCc1nc(SCC(=O)NC2CCCC2)c2c(=O)n(C)c(=O)n(C)c2n1 | -6% | 1% | -19 | -1% | -2%
CCC(C)NC(=O)CCc1nc2ccccc2n1-c1ccccc1 (stereo unspecified) | 5% | 29% | ? | 6% | -10%
O=[N+]([O-])c1cccc2[nH]ncc12 | nt | nt | -35 | nt | nt
COC(=O)C1=C(c2cccc(OCc3ccccc3)c2)C[C@@H]2CC[C@H]1N2C(=O)NCc1cccc(F)c1 | -7% | ? | -25 | nt | 8.3µM*
Oc1cc(Nc2ccc(N3CCCCC3)cc2)cc2cccnc12 | -24% | 0.093µM* | nt | nt | 0.1µM*
SMILES | Sm TGR block | Pf growth 96h | HCMV inh | FBPA Giardia inh | Pf growth 48h
O=C(Nc1ccc(Cl)cc1)c1ccc(-n2cncn2)c([N+](=O)[O-])c1 | -4% | ? | -38 | -12% | ?
Cc1ccc(-c2cnc(NC(=O)CCC(=O)N3CCCCC3)n2C)cc1 | 11% | 12µM* | -7 | -2% | 55%
COc1ccc(-c2nc(CCNC(=O)c3ccccc3)cs2)cc1OC | 5% | nt | 14 | nt | nt
CCN1C(=O)[C@H]2[C@@H](c3ccc(-c4ccc(F)cc4)cc3)N3CCCC[C@@]3(C(=O)OC)[C@H]2C1=O | ? | 13µM* | 11 | nt | 9.3µM*
O=S(=O)(NCC(c1cccnc1)N1CCN(c2ccc(F)cc2)CC1)c1cccs1 (stereo unspecified) | -29% | -30% | 0 | 8% | ?
COc1ccc(C(=O)C2CCCN(C/C=C/c3ccccc3OC)C2)c(OC)c1 (stereo unspecified) | -13% | 25% | -61* | 1% | ?
Cc1cc(C)c(S(=O)(=O)c2ccc(Cl)cc2)c(Cl)n1 | 8% | -2% | ? | -21% | ?
Cc1ccccc1NC1=C/C(=N\S(=O)(=O)c2cccs2)c2ccccc2C1=O | ? | nt | -106* | ? | 0.093µM*
COc1ccccc1-c1nnc(NC(=O)c2ccc(S(=O)(=O)N3CCOCC3)cc2)o1 | 3% | 10% | 7 | nt | ?
COc1cc(NC(=O)C2CCN(c3cnc4ccccc4n3)CC2)cc(OC)c1OC | 1% | nt | 30 | nt | nt
CCOc1ccc(C(C)NC(=O)c2ccc3c(c2)NC(=O)C(C)S3)cc1OCC (stereo unspecified) | 4% | 1.9µM* | -13 | nt | 2.3µM*
COc1ccc2nc(C)cc(NCc3cccc(C(F)(F)F)c3)c2c1 | -1% | ? | -14 | -12% | 0.93µM*
CC1CCCCC1NCC(=O)Nc1ccccc1-c1ccccc1 (stereo unspecified) | -2% | 15µM* | ? | -8% | ?
CCOC(=O)CC(NC(=O)C(Cc1ccc(N(CCCl)CCCl)cc1)NC(C)=O)C(=O)OCC (stereo unspecified) | -4% | 11% | -92* | ? | 9.3µM*
O=C(NC(=S)Nc1ccccc1C(=O)O)c1cncc(Br)c1 | 4% | 4% | 9 | 9% | 4%
CN(c1ccc(-c2csc(NC(=O)CCCc3nc4ccccc4c(=O)[nH]3)n2)cc1)S(C)(=O)=O | nt | nt | -19 | nt | nt
Cc1ccc([N+](=O)[O-])cc1NC(=O)CN(C(=O)c1ccccc1Cl)C1CCCCC1 | -8% | 0% | -9 | -11% | ?
CCOc1ccc(NC(=O)CN2CCN(S(=O)(=O)c3ccc(OC)cc3)CC2)cc1 | -14% | nt | -23 | nt | nt
CCOC(=O)c1c(-c2ccc(-c3ccccc3)cc2)csc1NC(=O)c1cccc(N2C(=O)CCC2=O)c1 | -4% | 5.2µM* | ? | -1% | -2%
O=C(C[n+]1ccc(-c2nnc3n2CCCCC3)cc1)c1ccc(Cl)cc1 | -18% | 41% | -6 | -13% | 9%
CCn1c2ccccc2c2cc(CN3CCN(Cc4cc(OC)ccc4O)CC3)ccc21 | -27% | 53% | 15 | ? | 1.2µM*
CC(C)(C)NC(=O)CN(C(=O)CN1C(=O)C(=O)c2ccccc21)C(C)(C)C | -1% | 13µM* | 5 | -5% | 15%
COC(=O)C1=C(NC(=O)c2cccc(OC)c2)CCS1 | -22% | 4.1µM* | 80 | -2% | 20%

Screening data from PubChem.
